From PubChem
A selection: hits, their analogues and other compounds. The true share with any hit is near 5.3%.
M18AAP inhibitor: PfM18AAP inhibitors, malaria aminopeptidase, primary screen, biochemical, QFRET, recombinant enzyme; M18 aspartyl aminopeptidase (Plasmodium falciparum 3D7); H-Glu-NHMec fluorogenic cleavage; inhibition, % at 7.35 µM; 290,000 compounds, 1.2% hits;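 active = inhibition above the campaign mean inhibition over all tested compounds plus 3 SD, cut at about 28% in these data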;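 also: 0% = plate median of test compound wells and 100% = 2 mM ZnCl2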
Mot1-301 SUMO: yeast Mot1-301 growth rescue at high temperature, primary screen, SUMOylation pathway inhibitor project, S. cerevisiae, ATP luminescence, 38.5C. S. cerevisiae Mot1-301 growth rescue; percent above DMSO median, 100 means doubled. growth rescue, % at 18.8 µM. 320,000 compounds, 1% hits. AID 2716, 2010;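 active = every valid replicate shows activation above 250% relative to neutral control wells; inactive = the rest, any valid replicate at or below 250%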;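 also: OY570 slx delta 5 strain wells were the positive control but not used for scaling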
ALR H2O2 inh: inhibitors of human ALR sulfhydryl oxidase, primary screen, biochemical, H2O2 detection, HRP-luminol luminescence, single point | FAD-linked sulfhydryl oxidase ALR (Homo sapiens), P55789 | purified ALR, DTT oxidation | inhibition, % (concentration not given with the values) | 290,000 compounds, 3.8% hits;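 active = mean replicate inhibition above about 79%, with every replicate also reaching it, limit read from the data; inconclusive = only one of the two criteria met; inactive = mean below limit and not every replicate reaching it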
Target sequence (P55789 whole entry, looked up): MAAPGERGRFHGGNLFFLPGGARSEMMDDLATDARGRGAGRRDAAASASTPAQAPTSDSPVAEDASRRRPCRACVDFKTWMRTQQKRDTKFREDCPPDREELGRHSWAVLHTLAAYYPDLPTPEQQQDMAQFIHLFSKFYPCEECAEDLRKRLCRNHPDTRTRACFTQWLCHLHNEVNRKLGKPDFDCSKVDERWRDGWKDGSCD
HIF act: HIF pathway transcriptional activators, primary screen, cell-based, U2OS HRE-luciferase, luminescence; U2OS HRE-luciferase reporter; normalized: DMSO 0%, desferrioxamine 100%; activation, % at 7.5 µM (by protocol); 300,000 compounds, 0.32% hits; AID 1910, 2009;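 active = mean activation of at least 10% of the iron chelator positive control signal, with at least half of replicates also reaching 10%; inconclusive = mean and replicate majority disagree about reaching 10%; inactive = mean and most replicates under 10%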
* hit, by the source's call; ? = inconclusive; . = not tested or not shown; + = active, no number.

SMILES	M18AAP inhibitor	Mot1-301 SUMO	ALR H2O2 inh	HIF act
CCCCC(=O)N(Cc1nc2sc(C)c(C)c2c(=O)[nH]1)C1CCCC1	-3	+	-9	-1
CC1(C)S[C@@H]2[C@H](NC(=O)COc3ccccc3)C(=O)N2C1C(=O)OCC1CCCCC1 (some centres undefined)	.	327*	-1	-1
CCOC(=O)CCc1c(C)c2ccc(O)cc2oc1=O	-8	494	81*	0
O=C(NCCC1CCCCN1S(=O)(=O)c1cccs1)C(=O)Nc1cccc(F)c1 (centres undefined)	.	-18	-20	-5
COc1ccc(Cl)cc1NC(=O)CCN1C(=O)C2C3C=CC(C4CC34)C2C1=O (centres undefined)	0	0	-5	0
O=C1OC(c2ccccc2)/C(=C(/O)c2ccc(Cl)cc2)C1=O (centres undefined)	12	4	98*	0
S=c1[nH]nc(C2CCCCC2)n1/N=C/c1ccccc1	12	27	-2	-1
CC1CCN(C(=O)c2ccc3c(Cl)c4c(nc3c2)CCCC4)CC1	2	-12	7	1
O=C(COC(=O)COc1ccccc1)NC1CCCC1	.	3	-1	.
CC(=O)c1cc(C(=O)Nc2ccc(C(=O)O)cc2)oc1C	13	.	19	0
CCOC(=O)C1(C)NC(c2ccc(OC)cc2OC)C2C(=O)N(CC)C(=O)C21 (centres undefined)	-4	-2	-2	528*
COc1cc(C2C(C(C)=O)=C(O)C(=O)N2CCN2CCOCC2)ccc1O (centres undefined)	-3	0	12	0
O=C1c2ccc(-c3ccc(F)cc3OCc3ccccc3)cc2S(=O)(=O)c2cccc(C(=O)N3CCN(c4ncc(Br)cn4)CC3)c21	.	-12	0	.
O=C(c1cccc(S(=O)(=O)NCc2ccccc2)c1)N1CCCC(C(F)(F)F)C1 (centres undefined)	.	6	-14	0
CCC(=O)OCCNc1cc(Sc2nccn2C)c2nonc2c1[N+](=O)[O-]	-36	10	97*	-7
O=C(O)c1cccc(S(=O)(=O)Nc2ccc3oc(=O)sc3c2)c1	42*	4	7	0
COc1ccc(NC(=O)COC(=O)CCCc2c[nH]c3ccccc23)cc1	-4	-9	85*	0
Cc1nn(C)c(N)c1-c1ccccc1	-3	-8	1	0
NNC(=O)c1ccccc1CO	.	-12	79*	1
Cc1cc(NC(=O)c2cccc(S(=O)(=O)Nc3cccc(C(=O)O)c3)c2)no1	-10	-3	-6	0
Oc1ccc(N2CCN(Cc3ccc(OCCCN4CCCCC4)cc3)CC2)cc1	24	-9	99*	0
Cc1ccc(C(O)(C(=O)NNS(=O)(=O)c2ccc(C)cc2)c2ccc(C)cc2)cc1	3	-5	8	-1
Nc1ccc(-c2ccc(N)c(C(=O)O)c2)cc1C(=O)O	16	-37	83*	0
COc1cc(OC)cc(C(=O)NCCSc2c[nH]c3ccccc23)c1	7	.	91*	-1
Cc1noc(C(=O)Nc2sc3c(c2C#N)CCC3)c1Cl	2	8	8	14*
SMILES	M18AAP inhibitor	Mot1-301 SUMO	ALR H2O2 inh	HIF act
O=C(O)CCSc1nnc(SCC(=O)NC2CCS(=O)(=O)C2)s1 (centres undefined)	.	-14	-1	.
COc1cccc(C(=O)Nc2cc(Cl)c(O)c(Cl)c2)c1	5	-8	89*	0
O=Cc1coc2c(ccc3ccccc32)c1=O	-10	322*	24	-14
CC(=O)N1CCN(CC(=O)Nc2cc([N+](=O)[O-])ccc2Cl)CC1	2	140	-10	.
CC(C)(C)c1nnc2sc(SCC(=O)N3CCCc4ccccc43)nn2c1=O	-2	6	99*	2
COc1cc2c(cc1OC)CN(C(=O)c1cccc(S(=O)(=O)N3CCc4ccccc43)c1)CC2	.	7	-3	.
COc1ccc(/C=N/NC(=O)c2ccoc2C)cc1O	-14	-14	99*	261*
Cc1ccccc1CSc1nc2ccccc2c(=O)[nH]1	2	10	-6	-1
CC1CCCC(NC(=O)/C=C/c2c(F)cccc2Cl)C1C (centres undefined)	.	14	-9	1
Cc1oc(-c2ccccc2F)nc1CS(=O)CC(=O)NC1CC1 (centres undefined)	-11	36	99*	0
c1ccc2c(CSCCc3ccncc3)cccc2c1	-1	23	100*	1
c1ccc(CNc2ccc3c(c2)ncn3C2CCCCC2)nc1	3	135	94*	1
O=c1c2cccnc2[nH]c(=S)n1CCCN1CCN(c2ccc(F)cc2)CC1	-7	-13	24	0
O=C(CCn1c(=O)oc2ccccc21)N1CCCCCC1	-11	9	-1	1
O=C1N/C(=N/O)S/C1=C\c1ccccc1-n1cccn1	2	-20	93*	0
O=C(OCc1ccccc1F)c1cc2ccccc2cc1O	4	-6	1	1
COc1cccc(NC(=O)C(=O)N/N=C(\C)CC(=O)Nc2ccc(NC(C)=O)cc2)c1	0	6	3	2
COc1cc(/C=N/NC(=O)CNC(=O)c2ccco2)ccc1O	-8	16	99*	0
CCOc1ccc(NC(=O)COC(=O)CCCc2c[nH]c3ccccc23)cc1	-6	-5	42	0
Cc1nn(C)c(C)c1CN(Cc1nc(CCC(C)C)no1)C(C)C	-2	5	3	0
CC(=N\Nc1ccccc1)/C(=N/O)C(=O)Nc1ccccc1	0	7	97*	0
COc1cc(C(=O)O)c2c(c1C)OC(=O)c1c(C)cc(O)c(C=O)c1O2	.	35	99*	0
CCOC(=O)c1cc2sccc2n1CC(=O)Nc1ccc(OC)cc1	-1	248	-5	36*
COc1ccc(-c2cnn(-c3ccccc3)c2N)cc1OC	-7	2	90*	-1
Cc1ccc(S(=O)(=O)CCC(=O)c2ccc(O)cc2O)cc1	3	-13	98*	-1
SMILES	M18AAP inhibitor	Mot1-301 SUMO	ALR H2O2 inh	HIF act
O=C(Nc1ccn([C@H]2CC[C@@H](CO)O2)c(=O)n1)c1ccccc1	1	1	-9	0
Cc1cc(C)c2c(=O)n(-c3ccccc3)[nH]c2n1	3	17	99*	2
CCCCn1c(NCc2ccc3c(c2)OCO3)nc2ccccc21	-4	16	92*	0
COc1cccc(C2c3[nH]c4ccccc4c3C[C@H]3C(=O)N(c4ccccc4C(=O)NCCCN4CCOCC4)C(=O)N23)c1 (some centres undefined)	9	-10	99*	0
Cn1c(NN)nc2sc3c(c2c1=O)CC(C)(C)OC3	21	-1	-12	0
O=C(c1ccc(F)cc1)N1CCN(C2CCC(c3ccccc3)CC2)CC1 (centres undefined)	9	243	-1	0
Cc1ccc(S(=O)(=O)N(C)/C(=N/S(=O)(=O)c2ccccc2)c2ccccc2)cc1	-5	-5	99*	0
COc1cccc(CNc2ccccn2)c1O	-8	-33	62	1
Cc1cc(/C=C2\C(=N)N3N=C(CC(=O)N4CCOCC4)SC3=NC2=O)c(C)n1Cc1ccccc1	0	-2	20	0
